Rows were chosen to be rich in hits. Some 1.5% of all compounds tested hit in one or more screens of this group.
PI5P4Ka inh – PI5P4K alpha (human) kinase inhibition | actives 1.2% (n = 330,000) | PI5P4Kalpha enzyme, ADP-Glo luminescence, 60 min; stronger effect = lower value | P48426 | max response, % | AID 652105; active means max response of -50% or lower; inconclusive means between -30% and -50%; inactive means -30% or higher; further: value at the top dose of about 77 µM
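Human PI5P4Kalpha with substrate in 0.038 M HEPES pH 7.4, 0.28 mM EGTA, 0.1% CHAPS, 5% DMSO; reaction started with 5 microM ATP (final), 60 min at room temperature. ADP formed read by ADP-Glo luminescence.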
WRN helicase inh – blocks human WRN helicase; Q14191; WRN helicase unwinding, fluorescent forked duplex, kinetic; Potency, µM (top dose mostly 114 µM), most hits filed as inhibitors; actives 0.46% (n = 360,000); AID 651768; further: nearly all actives have a fitted effect of over 55% in size
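Fluorescence dequenching readout, ex 525 nm/em 598 nm, kinetic mode: forked duplex DNA (100 nM final) with adjacent fluorophore and quencher unwound by WRN (20 nM final) with 2 mM ATP. Compound preincubation 15 min, room temperature.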
BLM inh-1 – inhibitors of human Bloom syndrome helicase BLM; Potency, µM (doses to about 56.1 µM), hits mostly inhibitors; P54132; actives 0.2% (n = 350,000); recombinant BLM DNA unwinding, fluorescence dequenching; further: nearly all actives have a fitted effect of over 35% in size
APE1 inh – inhibitors of human APE1 endonuclease. recombinant APE1, TAMRA/BHQ-2 abasic DNA cleavage fluorescence. actives 0.35% (n = 350,000). Potency, µM (top dose mostly 65.8 µM), usual class: inhibitors. P27695. AID 2517; further: nearly all actives have a fitted effect of over 55% in size
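Step 1: APE1 (0.75 nM) with compound, 15 min RT. Step 2: add 50 nM fluorophore/quencher THF duplex. Step 3: three fluorescence reads 60 s apart (525/598 nm); read 3 minus read 1 = reaction progress.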
RECQ1 inh-1 – blocks DNA unwinding by human RECQ1 | Potency, µM (highest dose often 57.3 µM), actives largely listed as inhibitors | AID 2549 | RECQ1 DNA unwinding, red fluorescence kinetic read | actives 0.54% (n = 240,000) | P46063; further: nearly all actives have a fitted effect of over 30% in size
Target sequence (P46063 whole entry, looked up): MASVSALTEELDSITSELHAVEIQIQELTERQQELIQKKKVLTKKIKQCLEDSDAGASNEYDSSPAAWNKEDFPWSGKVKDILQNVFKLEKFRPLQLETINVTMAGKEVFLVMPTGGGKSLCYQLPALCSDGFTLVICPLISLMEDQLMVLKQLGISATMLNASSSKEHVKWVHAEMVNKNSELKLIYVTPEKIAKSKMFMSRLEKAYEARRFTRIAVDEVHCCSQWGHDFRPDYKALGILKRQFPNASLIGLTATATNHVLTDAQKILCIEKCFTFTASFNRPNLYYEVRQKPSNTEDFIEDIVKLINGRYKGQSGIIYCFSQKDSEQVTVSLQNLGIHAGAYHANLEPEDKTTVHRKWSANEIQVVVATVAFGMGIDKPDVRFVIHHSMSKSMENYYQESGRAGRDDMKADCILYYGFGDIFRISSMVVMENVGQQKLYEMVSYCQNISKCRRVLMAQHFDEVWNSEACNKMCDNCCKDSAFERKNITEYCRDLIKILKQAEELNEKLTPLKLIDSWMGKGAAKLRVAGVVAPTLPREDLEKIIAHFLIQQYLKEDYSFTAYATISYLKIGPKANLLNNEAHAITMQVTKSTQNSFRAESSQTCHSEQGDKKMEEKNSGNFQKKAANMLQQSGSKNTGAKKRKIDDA
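50 nM RECQ1T1 preincubated 15 min with compound in Tris pH 8.0 buffer with MgCl2, DTT, Tween-20 and 2.5 ug/ml poly(dI-dC); started with 200 nM TAMRA/BHQ-2 forked duplex and 2 mM ATP. Unwinding read as fluorescence (525/598 nm), two reads 2 h apart.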
FEN1 inh – human FEN1 inhibition; actives 0.35% (n = 390,000); P39748; Recombinant FEN1 flap cleavage, fluorescence, 15 min; Potency, µM (series often up to 114 µM), hits mostly inhibitors; further: nearly all actives have a fitted effect of over 65% in size
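Nuclease activity of 10 nM FEN1 was measured after 15 min of room-temperature exposure to titrated compounds, by adding 50 nM flap substrate and reading plates at 0 and 15 min.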
BLM inh-2 – confirmation of inhibitors of human Bloom syndrome helicase BLM; BLM DNA unwinding, fluorescence quenching, biochemical; Potency, µM, most hits filed as inhibitors; actives 40% (n = 220); shares compounds with BLM inh-1;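 further: strand separation dequenches TAMRA so unwinding raises red fluorescence; series mostly up to about 69 µM; nearly all actives have a fitted effect of over 45% in size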
RECQ1 inh conf – confirmation of human RECQ1 helicase inhibitors; shares compounds with RECQ1 inh-1; RECQ1 helicase DNA unwinding, fluorescence; Potency, µM (top dose mostly 229 µM), usual class: inhibitors; actives 28% (n = 610); AID 2708; further: nearly all actives have a fitted effect of over 45% in size
RECQ1 ADP FP – displaces ADP in a fluorescence polarization counter-screen for RECQ1 hits | shares compounds with RECQ1 inh-1 | ADP fluorescence polarization displacement counterscreen | Potency, µM (highest dose often 228 µM), usual class: inhibitors | actives 27% (n = 530); further: nearly all actives have a fitted effect of over 45% in size
RECQ1 inh-2 – confirmation of human RECQ1 helicase inhibitors; AID 504841; shares compounds with RECQ1 inh-1; recombinant RECQ1 DNA unwinding, red fluorescence; actives 15% (n = 1,100); Potency, µM (doses to about 119 µM), hits mostly inhibitors; further: nearly all actives have a fitted effect of over 50% in size
ADP-Glo counter – interferes with ADP-Glo detection without enzyme present. shares compounds with PI5P4Ka inh. ADP-Glo detection counter-screen, luciferase luminescence, no enzyme. Potency, µM (highest dose often 76.9 µM), actives largely listed as inhibitors. 1,100 tested, under 10 active. AID 743285
Large screens that a line does not name were inactive (follow-up assays come after a bar, where shown). Unless noted, the call rests on the fitted dose curve; in most records, active means well fitted curve in the direction sought with a large enough effect; inconclusive means small, poorly fitted or top-dose-only effect, or another doubt; inactive means no such curve, though single readings can be large; an effect the other way counts as inactive or inconclusive.

O=C1C=C(NCCO)C(=O)c2cnccc21	BLM inh-1 inconclusive, APE1 inh inconclusive (no result: PI5P4Ka inh, WRN helicase inh, FEN1 inh)
Cc1ccc(S(=O)(=O)NC2=NCN(CCOC(=O)c3ccccc3)CN2)cc1	RECQ1 inh-1 32µM (no result: PI5P4Ka inh) | RECQ1 inh-2 inactive
Cc1ccc(NC(=O)C(=O)NCC(c2ccc3c(c2)OCO3)N2CCN(c3ccccc3)CC2)cc1 (configuration not stated)	none (no result: PI5P4Ka inh, WRN helicase inh, APE1 inh, RECQ1 inh-1)
Cc1ccc(CNC(=O)C(Cc2ccccc2)NS(=O)(=O)c2ccc3c(c2)CCC(=O)N3)cc1 (configuration not stated)	none | RECQ1 inh conf inactive | RECQ1 ADP FP inactive
O=C(O)CC/C(=C\c1ccc(N2CCCC2)c([N+](=O)[O-])c1)c1nc2ccccc2s1	WRN helicase inh inconclusive, BLM inh-1 inconclusive, APE1 inh inconclusive, RECQ1 inh-1 inconclusive, FEN1 inh inconclusive | RECQ1 inh-2 inconclusive
CCN(CC)S(=O)(=O)c1ccc2nc(NC(=O)c3cncc(Br)c3)sc2c1	none (no result: PI5P4Ka inh, WRN helicase inh, APE1 inh, RECQ1 inh-1)
C(=C\c1nnc2c3ccccc3ncn12)/c1ccccc1	none
O=C1OC2(c3ccc(O)cc3Oc3cc(O)ccc32)c2ccccc21	BLM inh-1 35µM, APE1 inh 28µM, RECQ1 inh-1 32µM (no result: PI5P4Ka inh, WRN helicase inh, FEN1 inh) | RECQ1 inh-2 79µM
O=C(c1cc(-c2ccco2)on1)N1CCCc2ccccc21	RECQ1 inh-1 40µM (no result: PI5P4Ka inh) | RECQ1 inh-2 inconclusive
COc1ccc(C)cc1NC(=O)CCn1nc(C)cc1C	none (no result: PI5P4Ka inh, WRN helicase inh, APE1 inh, RECQ1 inh-1)
O=C(NCc1ccco1)c1c2c(nc3ccccc13)CCC2	PI5P4Ka inh -71, WRN helicase inh 45µM, BLM inh-1 18µM, APE1 inh inconclusive, RECQ1 inh-1 28µM, FEN1 inh inconclusive | BLM inh-2 inconclusive | RECQ1 inh-2 inconclusive | ADP-Glo counter inactive
CC(C)c1nnc(NC(=O)c2ccc(N3C(=O)CCC3=O)cc2)s1	none
CCOC(=O)Cn1c(=O)oc2cc(S(=O)(=O)N3CCN(c4ccccc4F)CC3)ccc21	none (no result: PI5P4Ka inh, WRN helicase inh, APE1 inh, RECQ1 inh-1)
CN(C(=O)c1nc(-c2cccc(F)c2)n2c1CCCCC2)c1ccccc1F	none (no result: PI5P4Ka inh, WRN helicase inh, APE1 inh, RECQ1 inh-1)
COc1cccc(CNCCO)c1OCc1ccc(Cl)cc1	none
Cc1cc(-c2nc3c4c5c(sc4[nH]c(=O)n3n2)CCC5)c(C)o1	PI5P4Ka inh -59, WRN helicase inh inconclusive, BLM inh-1 14µM, APE1 inh inconclusive, RECQ1 inh-1 13µM, FEN1 inh inconclusive | BLM inh-2 11µM | RECQ1 inh conf 18µM | RECQ1 ADP FP inconclusive | RECQ1 inh-2 inconclusive | ADP-Glo counter inactive
O=c1oc(-c2ccccc2)nc2sc3c(c12)CCC3	PI5P4Ka inh -54, BLM inh-1 14µM | BLM inh-2 inconclusive | ADP-Glo counter inactive
Clc1ccc(Nc2nc(Nc3ccc(Cl)cc3)nc(N3CCOCC3)n2)cc1	none (no result: PI5P4Ka inh, WRN helicase inh, BLM inh-1, APE1 inh, RECQ1 inh-1)
COC(=O)c1c(-c2cccs2)csc1NC(=O)c1ccc(Br)cc1	FEN1 inh inconclusive (no result: PI5P4Ka inh, WRN helicase inh, APE1 inh, RECQ1 inh-1)
CCn1c(=O)c(-c2cc(=O)[nH][nH]2)c(O)c2ccccc21	RECQ1 inh-1 25µM | RECQ1 inh-2 inactive
Cc1ccsc1CN(C(=O)c1ccc(OCC(C)C)cc1)C1CCS(=O)(=O)C1 (configuration not stated)	none (no result: PI5P4Ka inh, WRN helicase inh, APE1 inh, RECQ1 inh-1)
COc1ccc(NS(=O)(=O)c2ccc(O)c(NC(=O)c3cc4c(C)nn(-c5ccc(F)cc5)c4s3)c2)cc1	WRN helicase inh inconclusive, BLM inh-1 28µM, APE1 inh inconclusive, RECQ1 inh-1 inconclusive, FEN1 inh 56µM | RECQ1 inh-2 inconclusive
O=c1[nH]c(Nc2ccccc2)cc2ccccc12	APE1 inh inconclusive, RECQ1 inh-1 inconclusive, FEN1 inh inconclusive | RECQ1 inh-2 inconclusive
Cc1cccc(NC(=O)c2oc3ccc(S(=O)(=O)N(C)C4CCCCC4)cc3c2C)c1C	none (no result: PI5P4Ka inh, WRN helicase inh, APE1 inh, RECQ1 inh-1)
COc1ccc(-c2nc3n(n2)C(c2ccc(OC)cc2)C(C(=O)Nc2cccnc2)=C(C)N3)cc1 (configuration not stated)	none (no result: PI5P4Ka inh, WRN helicase inh, APE1 inh, RECQ1 inh-1)
CCN(CC)S(=O)(=O)c1ccc2c(c1)nc(CCC(=O)O)n2CC	none | RECQ1 inh conf inactive | RECQ1 ADP FP inactive
COc1ccccc1N1C(=O)CC(N2CCc3ccccc32)C1=O (configuration not stated)	APE1 inh inconclusive, RECQ1 inh-1 inconclusive | RECQ1 inh-2 inactive
O=c1cc(-c2ccccc2)nc2nc(-c3ccco3)[nH]n12	RECQ1 inh-1 25µM | RECQ1 inh-2 inactive
COc1cccc(N2CCN(C(=O)c3cccn3-c3nnc(N4CCCC4)s3)CC2)c1	none (no result: PI5P4Ka inh, WRN helicase inh, APE1 inh, RECQ1 inh-1)
CC1(OC(=O)C2CCCC2)C(=O)C=C2C=C(c3ccsc3)N(c3cccc(C#N)c3)C=C2C1=O (configuration not stated)	none (no result: PI5P4Ka inh, WRN helicase inh, FEN1 inh)
Cc1cnc(CNc2ncnc3ccc(-c4ccc(N(C)C)cc4)cc23)cn1	RECQ1 inh-1 25µM (no result: PI5P4Ka inh, WRN helicase inh, FEN1 inh) | RECQ1 inh-2 inconclusive
O=C(COC(=O)C1CC(=O)N(Cc2ccccc2)C1)c1ccc(Br)cc1 (configuration not stated)	APE1 inh inconclusive

High-throughput results deposited in PubChem BioAssay by National Center for Advancing Translational Sciences (NCATS).
